Laboratory results taken from PubChem BioAssay AID1159580 (chemical genetic matrix, 2015).
“And” between values parts separate entries of the source, which are not always exact repeats. Equal values may be shown once. In all, about 5,500 compounds went through this assay and about 2,000 (36%) were called active. Roughly 18% stayed inconclusive and do not appear here. No stated cut-off is given here; in the data, active means normalized growth mostly below about 0.91 (no sharp cut-off); inconclusive means no clear call, values can overlap the other calls; inactive means mostly above about 0.92. The list shows a part of the results.

Assay: chemical genetic growth profiling, strain panel (AID 1159580);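 further: tested at 20 µM; growth read once vehicle control cultures reached saturation at 30 °C; 1 = growth at the plate median or of vehicle wells; lower values mean less growth of the strain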
Conditions: S. cerevisiae deletion strains, growth OD

Measured: normalized growth

CNCCC(Oc1ccc(C(F)(F)F)cc1)c1ccccc1 (stereo unspecified)
active: locus YDR137W, strain rgp1, active compounds read low 1.2 [resistant]
inactive: locus YAL013W, strain DEP1, active compounds read low 1 and 1.01 | locus YAL021C, strain ccr4, active compounds read low 0.994 | locus YAL026C, strain drs2, active compounds read low 0.991 | locus YAL030W, strain snc1, active compounds read low 0.987 | locus YAL040C, strain CLN3, active compounds read low 1.01 | locus YBL061C, strain skt5, active compounds read low 0.986 | locus YBR009C, strain hhf1, active compounds read low 0.99 | locus YBR021W, strain FUR4, active compounds read low 0.967 | locus YBR023C, strain chs3, active compounds read low 0.986 | locus YBR171W, strain sec66, active compounds read low 0.991 | locus YBR229C, strain ROT2, active compounds read low 1.01 | locus YBR231C, strain swc5, active compounds read low 0.986 | locus YBR279W, strain paf1, active compounds read low 0.985 | locus YCL011C, strain gbp2, active compounds read low 0.991 | locus YCL016C, strain dcc1, active compounds read low 0.995 | locus YCL029C, strain bik1, active compounds read low 0.99 | locus YCL061C, strain MRC1 (second series), active compounds read low 0.983 | locus YCL061C, strain MRC1, active compounds read low 0.985 | locus YCL069W, strain vba3, active compounds read low 0.998 | locus YCR088W, strain abp1, active compounds read low 0.995 | locus YDL005C, strain med2, active compounds read low 0.99 | locus YDL035C, strain GPR1, active compounds read low 0.987 | locus YDL040C, strain nat1, active compounds read low 0.985 | locus YDL074C, strain BRE1, active compounds read low 0.993 | locus YDL101C, strain DUN1, active compounds read low 1.02 | locus YDL134C, strain PPH21, active compounds read low 1.01 | locus YDL185W, strain tfp1, active compounds read low 1 | locus YDL192W, strain arf1, active compounds read low 1 | locus YDR001C, strain nth1, active compounds read low 0.998 | locus YDR069C, strain doa4, active compounds read low 0.944 | locus YDR101C, strain arx1, active compounds read low 0.987 | locus YDR150W, strain NUM1, active compounds read low 1.01 | locus YDR159W, strain sac3, active compounds read low 1 | locus YDR162C, strain NBP2, active compounds read low 0.992 | locus YDR195W, strain ref2 0.995 | locus YDR297W, strain sur2, active compounds read low 0.995 | locus YDR318W, strain mcm21, active compounds read low 0.996 | locus YDR334W, strain swr1, active compounds read low 0.987 | locus YDR335W, strain msn5, active compounds read low 1 | locus YDR363W, strain ESC2, active compounds read low 1.02 | locus YDR388W, active compounds read low 0.93 | locus YDR392W, strain spt3, active compounds read low 0.996 | locus YDR502C, strain sam2, active compounds read low 0.991 | locus YEL003W, strain gim4, active compounds read low 0.999 | locus YEL037C, strain rad23, active compounds read low 0.993 | locus YEL061C, strain CIN8 (second series), active compounds read low 0.998 | locus YEL061C, strain CIN8, active compounds read low 1.01 | locus YER002W, strain NOP16, active compounds read low 1 | locus YER015W, strain faa2, active compounds read low 0.997 | locus YER016W, strain bim1, active compounds read low 0.992 | locus YER110C, active compounds read low 0.994 | locus YER111C, strain swi4, active compounds read low 0.981 | locus YER155C, strain BEM2 (second series), active compounds read low 1.01 | locus YER155C, strain BEM2, active compounds read low 1.01 | locus YER167W, strain BCK2, active compounds read low 1.01 | locus YFR010W, strain ubp6, active compounds read low 0.972 | locus YGL078C, strain dbp3, active compounds read low 0.99 | locus YGL086W, strain mad1, active compounds read low 1 | locus YGL167C, strain pmr1, active compounds read low 0.987 | locus YGL173C, strain kem1, active compounds read low 0.982 | locus YGL227W, strain vid30, active compounds read low 0.982 | locus YGL240W, strain doc1, active compounds read low 0.975 | locus YGL248W, strain PDE1, active compounds read low 1.02 | locus YGL253W, strain hxk2, active compounds read low 0.977 | locus YGR078C, strain PAC10, active compounds read low 0.948 and 0.983 | locus YGR135W, strain pre9, active compounds read low 0.986 | locus YGR229C, strain SMI1, active compounds read low 0.949 | locus YGR252W, strain gcn5, active compounds read low 0.923 | locus YHR013C, strain ard1, active compounds read low 0.922 | locus YHR027C, strain rpn1, active compounds read low 0.991 | locus YHR030C, strain SLT2, active compounds read low 1.01 and 1 | locus YHR079C, strain IRE1 (second series), active compounds read low 0.997 | locus YHR079C, strain IRE1, active compounds read low 1.03 | locus YHR094C, strain hxt1, active compounds read low 1 | locus YHR129C, strain ARP1, active compounds read low 1.02 | locus YHR142W, strain chs7, active compounds read low 0.992 | locus YHR200W, strain rpn10, active compounds read low 0.993 | locus YIL066C, strain RNR3, active compounds read low 1.01 | locus YIL073C, strain SPO22, active compounds read low 1.25 | locus YIL125W, strain kgd1, active compounds read low 0.997 | locus YIR030C, strain dcg1, active compounds read low 1 | locus YJL092W, strain hpr5, active compounds read low 0.986 | locus YJL095W, strain BCK1 (second series), active compounds read low 0.992 | locus YJL095W, strain BCK1, active compounds read low 0.99 and 0.988 | locus YJL115W, strain asf1, active compounds read low 0.993 | locus YJL129C, strain trk1, active compounds read low 1.01 | locus YJL134W, strain LCB3, active compounds read low 1 | locus YJL154C, strain vps35, active compounds read low 1.01 | locus YJL164C, strain tpk1, active compounds read low 0.987 | locus YJL166W, strain qcr8, active compounds read low 0.99 | locus YJL168C, strain set2, active compounds read low 0.993 | locus YJL187C, strain SWE1 (second series), active compounds read low 1.02 | locus YJL187C, strain SWE1, active compounds read low 0.986 | locus YJR043C, strain POL32, active compounds read low 1 | locus YJR066W, strain TOR1, active compounds read low 0.988
